Our source for the binding signal values is article PMC4081100, “A DNA-binding-site landscape and regulatory network analysis for NAC transcription factors in Arabidopsis thaliana”.

Common to all, as to test: universal protein binding microarray (PBM); transcription factors of Arabidopsis thaliana; high values mean tight binding
Conditions in all cases: protein: recombinant; tags: GST; chain copies: 2; dsDNA, one strand shown

The target in one assay is T1, GST-ANAC092(1-176) (Arabidopsis thaliana, UniProt Q9FKA0 1-176).
T1 sequence: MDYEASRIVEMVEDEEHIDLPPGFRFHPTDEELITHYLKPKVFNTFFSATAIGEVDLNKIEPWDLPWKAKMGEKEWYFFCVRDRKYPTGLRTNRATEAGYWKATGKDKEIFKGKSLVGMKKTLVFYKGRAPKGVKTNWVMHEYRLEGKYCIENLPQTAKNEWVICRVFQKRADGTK
Put shortly:
(§1)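 Binding is expressed as the normalised enrichment score (E-score). Proteins carrying a GST tag, whether NAC-domain, full-length or DNA-binding-domain forms, were induced in cells, and zinc acetate was added for zinc-finger proteins. After purification on glutathione–Sepharose 4B and quantification by A280 or anti-GST western blot, each was applied in duplicate at 200 to 500 nM final to custom all-10-mer Agilent 4 × 180K arrays made double-stranded by primer extension. Gapped and ungapped 8-mers were scored.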

The target in a further assay is T2, GST-ANAC019 NAC domain (Arabidopsis thaliana, UniProt Q9C932 14-162).
T2 sequence: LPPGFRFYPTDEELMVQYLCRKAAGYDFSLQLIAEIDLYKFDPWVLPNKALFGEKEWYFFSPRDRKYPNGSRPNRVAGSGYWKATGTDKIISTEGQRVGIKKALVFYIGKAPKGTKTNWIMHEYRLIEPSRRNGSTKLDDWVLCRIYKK
Put shortly:
as §1

The target in a further assay is T3, GST-ANAC055(1-171) (Arabidopsis thaliana, UniProt Q9LDY8 1-171).
T3 sequence: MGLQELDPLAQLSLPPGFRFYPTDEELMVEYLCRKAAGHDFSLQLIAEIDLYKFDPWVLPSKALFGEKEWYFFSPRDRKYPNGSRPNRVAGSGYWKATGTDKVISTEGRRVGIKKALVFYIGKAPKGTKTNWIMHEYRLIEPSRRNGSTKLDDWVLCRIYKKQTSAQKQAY
In outline:
as §1

The target in a further assay is T4, GST-ATAF1 NAC domain (Arabidopsis thaliana, UniProt Q39013 7-158).
T4 sequence: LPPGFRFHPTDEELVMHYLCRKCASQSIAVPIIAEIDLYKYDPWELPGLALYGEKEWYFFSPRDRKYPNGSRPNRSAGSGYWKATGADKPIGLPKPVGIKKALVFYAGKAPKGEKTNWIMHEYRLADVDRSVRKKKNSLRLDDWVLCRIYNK
In outline:
as §1

In assay [1] the target is T5, GST-ANAC092(1-285) full length (Arabidopsis thaliana, UniProt Q9FKA0 1-285).
T5 sequence: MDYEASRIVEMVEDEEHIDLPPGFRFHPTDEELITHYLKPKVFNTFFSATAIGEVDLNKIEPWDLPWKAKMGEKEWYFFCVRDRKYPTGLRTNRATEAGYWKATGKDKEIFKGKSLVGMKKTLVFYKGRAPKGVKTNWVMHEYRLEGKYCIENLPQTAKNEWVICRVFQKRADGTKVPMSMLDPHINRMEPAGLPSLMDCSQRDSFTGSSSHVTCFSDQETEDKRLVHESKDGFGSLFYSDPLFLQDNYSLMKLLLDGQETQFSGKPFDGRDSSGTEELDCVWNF
Put shortly:
as §1

Another assay deals with T6, GST-NAP(1-166) (Arabidopsis thaliana, UniProt O49255 1-166).
T6 sequence: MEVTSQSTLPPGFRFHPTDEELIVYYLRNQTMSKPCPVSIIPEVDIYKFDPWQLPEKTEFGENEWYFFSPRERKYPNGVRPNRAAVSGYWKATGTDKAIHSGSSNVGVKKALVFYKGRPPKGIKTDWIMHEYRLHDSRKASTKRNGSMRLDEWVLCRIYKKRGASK
Put shortly: as §1

A further assay concerns the target T7, GST-NST2(1-184) (Arabidopsis thaliana, UniProt Q9M274 1-184).
T7 sequence: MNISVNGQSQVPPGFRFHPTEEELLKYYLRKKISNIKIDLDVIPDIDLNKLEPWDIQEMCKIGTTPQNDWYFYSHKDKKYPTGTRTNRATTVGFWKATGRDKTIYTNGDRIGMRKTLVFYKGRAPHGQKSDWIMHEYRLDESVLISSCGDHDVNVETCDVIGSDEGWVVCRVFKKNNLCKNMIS
Put shortly:
as §1

A further assay addresses T8, GST-SND1(1-203) (Arabidopsis thaliana, UniProt Q9LPI7 1-203).
T8 sequence: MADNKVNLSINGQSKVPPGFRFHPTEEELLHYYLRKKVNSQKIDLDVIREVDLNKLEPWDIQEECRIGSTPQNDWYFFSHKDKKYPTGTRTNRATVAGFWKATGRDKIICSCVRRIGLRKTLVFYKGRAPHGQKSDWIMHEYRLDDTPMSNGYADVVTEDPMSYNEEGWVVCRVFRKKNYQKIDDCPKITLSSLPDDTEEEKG
Put shortly: as §1

Another assay addresses T9, GST-VND3 NAC domain (Arabidopsis thaliana, UniProt Q9FH59 12-162).
T9 sequence: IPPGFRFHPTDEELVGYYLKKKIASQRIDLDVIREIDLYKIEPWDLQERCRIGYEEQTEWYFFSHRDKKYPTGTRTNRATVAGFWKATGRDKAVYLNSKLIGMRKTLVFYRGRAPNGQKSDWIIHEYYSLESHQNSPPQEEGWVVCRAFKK
Put shortly: as §1

The target in another assay is T10, GST-VND7 NAC domain (Arabidopsis thaliana, UniProt Q9C8W9 9-158).
T10 sequence: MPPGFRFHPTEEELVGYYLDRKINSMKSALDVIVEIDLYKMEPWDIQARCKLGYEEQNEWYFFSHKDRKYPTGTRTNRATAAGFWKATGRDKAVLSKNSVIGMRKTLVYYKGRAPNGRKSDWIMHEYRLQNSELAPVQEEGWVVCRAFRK
Put shortly: as §1

The target in a further assay is T11, GST-NTL8 NAC domain (Arabidopsis thaliana, UniProt Q9XIN7 14-156).
T11 sequence: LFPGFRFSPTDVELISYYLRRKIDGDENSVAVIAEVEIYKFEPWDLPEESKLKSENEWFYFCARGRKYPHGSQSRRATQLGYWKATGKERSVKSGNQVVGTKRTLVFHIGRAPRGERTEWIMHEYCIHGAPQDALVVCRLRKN
Put shortly: as §1

For the sequence AAGCGTGT, the binding signal worked out at 0.421 E-score with GST-ANAC092(1-176); 0.242 E-score with GST-ANAC019 NAC domain; 0.167 E-score in the assay with GST-ANAC055(1-171); 0.207 E-score in the assay with GST-ATAF1 NAC domain; 0.44 E-score in [1]; 0.133 E-score with GST-NAP(1-166). The binding signal in the assay with GST-NST2(1-184) is 0.192 E-score; with GST-SND1(1-203), 0.186 E-score; in the assay with GST-VND3 NAC domain, 0.126 E-score; in the assay with GST-VND7 NAC domain, 0.213 E-score.
Take ACGTCACC: the binding signal with GST-ANAC092(1-176) worked out at 0.452 E-score; with GST-ANAC019 NAC domain it was 0.308 E-score; in the assay with GST-ANAC055(1-171), 0.32 E-score; with GST-ATAF1 NAC domain it was 0.311 E-score; in assay [1] it was 0.463 E-score; in the assay with GST-NAP(1-166), 0.356 E-score. Moreover, the binding signal with GST-NST2(1-184) was determined as 0.237 E-score; in the assay with GST-SND1(1-203), 0.408 E-score; with GST-VND3 NAC domain, 0.239 E-score; with GST-VND7 NAC domain, 0.28 E-score.
For ACGCATCC, the binding signal with GST-ANAC092(1-176) was determined as 0.388 E-score; in the assay with GST-ANAC019 NAC domain it was 0.216 E-score; with GST-ANAC055(1-171), 0.194 E-score; in the assay with GST-ATAF1 NAC domain it was 0.195 E-score; in assay [1], 0.431 E-score; in the assay with GST-NAP(1-166), 0.256 E-score. Besides, the binding signal with GST-NST2(1-184) was found to be 0.173 E-score; in the assay with GST-SND1(1-203), 0.397 E-score; in the assay with GST-VND3 NAC domain it was 0.16 E-score; with GST-VND7 NAC domain, 0.231 E-score.
With GGACGCAA, the binding signal in the assay with GST-ANAC092(1-176) is 0.411 E-score; in the assay with GST-ANAC019 NAC domain, 0.155 E-score; in the assay with GST-ANAC055(1-171), 0.0669 E-score; in the assay with GST-ATAF1 NAC domain, 0.0919 E-score; in assay [1] it was 0.437 E-score; in the assay with GST-NAP(1-166) it was 0.303 E-score. The binding signal with GST-NST2(1-184) worked out at 0.107 E-score; with GST-SND1(1-203), 0.25 E-score; in the assay with GST-VND3 NAC domain, 0.0908 E-score; in the assay with GST-VND7 NAC domain, 0.0578 E-score.
With ACACGCCA, the binding signal with GST-ANAC092(1-176) amounted to 0.487 E-score; with GST-ANAC019 NAC domain, 0.382 E-score; with GST-ANAC055(1-171), 0.298 E-score; with GST-ATAF1 NAC domain, 0.227 E-score; in assay [1], 0.492 E-score; in the assay with GST-NAP(1-166), 0.294 E-score. In addition, the binding signal with GST-NST2(1-184) was 0.313 E-score; with GST-SND1(1-203), 0.379 E-score; with GST-VND3 NAC domain, 0.22 E-score; with GST-VND7 NAC domain, 0.257 E-score.
On to CTAACGTA, for which the binding signal is 0.323 E-score with GST-ANAC092(1-176); 0.0668 E-score with GST-ANAC019 NAC domain; 0.216 E-score with GST-ANAC055(1-171); 0.29 E-score with GST-ATAF1 NAC domain; 0.391 E-score in assay [1]; 0.173 E-score in the assay with GST-NAP(1-166). For the same sequence, the binding signal with GST-NST2(1-184) amounted to 0.277 E-score; in the assay with GST-SND1(1-203), 0.426 E-score; in the assay with GST-VND3 NAC domain, 0.25 E-score; with GST-VND7 NAC domain, 0.165 E-score.
For CACGGAAC, the binding signal with GST-ANAC092(1-176) came out at 0.397 E-score; in the assay with GST-ANAC019 NAC domain it was 0.48 E-score; with GST-ANAC055(1-171), 0.466 E-score; with GST-ATAF1 NAC domain, 0.397 E-score; in assay [1], 0.425 E-score; with GST-NAP(1-166), 0.414 E-score. Further, the binding signal with GST-NST2(1-184) came to 0.175 E-score; with GST-NTL8 NAC domain, 0.127 E-score; with GST-SND1(1-203), 0.0702 E-score; with GST-VND3 NAC domain, 0.446 E-score; with GST-VND7 NAC domain, 0.478 E-score.
